Records with an inconclusive call do not appear. Activity calls are given as the source filed them. Rule for the calls, unless noted: active = hit-call score of the fitted dose curve at least 0.9, where 1 is the maximum; inconclusive = response in the unintended direction; inactive = score below 0.9.

The text below walks through data of PubChem BioAssay (EPA / NIEHS).

A short description of assay [1]: CCTE_Mundy_HCI_Cortical_Synap_Neur_Matur_BPCount: CCTE's Synaptogenesis and Neurite Maturation Assay in rat cortical cells for Branch Point Count, Mundy Lab (AID 2284211; active = hit-call score of the fitted dose curve at least 0.9, where 1 is the maximum; inactive = score below 0.9). Put shortly:
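Rat primary cortical cultures, AraC added DIV 5; chemicals dosed DIV 7 through DIV 12. Fixed cells stained for MAP2, synaptophysin and Hoechst; neurite branch points counted by automated high-content imaging, fitted relative to DMSO.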

Assay [2] is described as follows: CCTE_Mundy_HCI_Cortical_NOG_NeuriteCount: CCTE's Neurite Outgrowth Assay in rat cortical cells for Neurite Count, Mundy Lab (AID 2284212; active = hit-call score of the fitted dose curve at least 0.9, where 1 is the maximum; inactive = score below 0.9;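 note: cells fixed about two days after chemical exposure began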). Put shortly: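 Neurite number per cell from high-content imaging of betaIII-tubulin immunostaining, with Hoechst nuclear counterstain.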
The nature of assay [3]: CCTE_Mundy_HCI_Cortical_Synap_Neur_Matur_NeuriteCount: CCTE's Synaptogenesis and Neurite Maturation Assay in rat cortical cells for Neurite Count, Mundy Lab (AID 2284222; active = hit-call score of the fitted dose curve at least 0.9, where 1 is the maximum; inactive = score below 0.9;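 note: exposure from day 7 to day 12 in vitro with readout at day 12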). Put shortly:
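In this multiplexed morphology readout, rat primary cortical neurons are fixed at DIV 12 following dosing at DIV 7 and stained for MAP2, synaptophysin and nuclei. High-content image analysis yields neurite count.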

Assay [4] is described as follows: CCTE_Mundy_HCI_hNP1_Pro_ResponderAvgInten: CCTE's Proliferation Assay in human neuroprogenitor cells, Mundy Lab (AID 2284224). The method, boiled down: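 Proliferation was scored as BrdU labelling intensity in human neural progenitors derived from WA09 embryonic cells, measured 26.25 hours after chemical dosing. Activity was fitted relative to DMSO.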
Assay [5] is described as follows: CCTE_Mundy_HCI_hNP1_Casp3_7: CCTE's Caspase-Glo 3/7 Assay in human neuroprogenitor cells for Apoptosis, Mundy Lab (AID 2284240; active = hit-call score of the fitted dose curve at least 0.9, where 1 is the maximum; inactive = score below 0.9). Put shortly:
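Apoptosis is scored by activated caspase-3/7 luminescence in WA09-derived neural progenitor cells, measured 26.5 h after chemical dosing. Values represent gain of signal relative to DMSO vehicle.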

The target of assay [6] is human Tyrosine Protein Kinase Receptor Tie-2 (Tie2), TEK (gene 7010) (UniProt Q02763). Kind of assay: NVS_ENZ_hTie2: NovaScreen (NVS) Enzymatic Assay for human Tyrosine Protein Kinase Receptor Tie-2 (Tie2) (AID 2283225). The method, boiled down: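 Recombinant human Tie2 kinase activity was read cell-free by fluorescence with electrophoretic mobility shift, 1 hour after dosing. The screen used 25 uM in duplicate, then concentration-response up to 50 uM. Signal loss was scored against DMSO.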
Chain of human Tyrosine Protein Kinase Receptor Tie-2 (Tie2), TEK (gene 7010) (Q02763 whole entry, looked up): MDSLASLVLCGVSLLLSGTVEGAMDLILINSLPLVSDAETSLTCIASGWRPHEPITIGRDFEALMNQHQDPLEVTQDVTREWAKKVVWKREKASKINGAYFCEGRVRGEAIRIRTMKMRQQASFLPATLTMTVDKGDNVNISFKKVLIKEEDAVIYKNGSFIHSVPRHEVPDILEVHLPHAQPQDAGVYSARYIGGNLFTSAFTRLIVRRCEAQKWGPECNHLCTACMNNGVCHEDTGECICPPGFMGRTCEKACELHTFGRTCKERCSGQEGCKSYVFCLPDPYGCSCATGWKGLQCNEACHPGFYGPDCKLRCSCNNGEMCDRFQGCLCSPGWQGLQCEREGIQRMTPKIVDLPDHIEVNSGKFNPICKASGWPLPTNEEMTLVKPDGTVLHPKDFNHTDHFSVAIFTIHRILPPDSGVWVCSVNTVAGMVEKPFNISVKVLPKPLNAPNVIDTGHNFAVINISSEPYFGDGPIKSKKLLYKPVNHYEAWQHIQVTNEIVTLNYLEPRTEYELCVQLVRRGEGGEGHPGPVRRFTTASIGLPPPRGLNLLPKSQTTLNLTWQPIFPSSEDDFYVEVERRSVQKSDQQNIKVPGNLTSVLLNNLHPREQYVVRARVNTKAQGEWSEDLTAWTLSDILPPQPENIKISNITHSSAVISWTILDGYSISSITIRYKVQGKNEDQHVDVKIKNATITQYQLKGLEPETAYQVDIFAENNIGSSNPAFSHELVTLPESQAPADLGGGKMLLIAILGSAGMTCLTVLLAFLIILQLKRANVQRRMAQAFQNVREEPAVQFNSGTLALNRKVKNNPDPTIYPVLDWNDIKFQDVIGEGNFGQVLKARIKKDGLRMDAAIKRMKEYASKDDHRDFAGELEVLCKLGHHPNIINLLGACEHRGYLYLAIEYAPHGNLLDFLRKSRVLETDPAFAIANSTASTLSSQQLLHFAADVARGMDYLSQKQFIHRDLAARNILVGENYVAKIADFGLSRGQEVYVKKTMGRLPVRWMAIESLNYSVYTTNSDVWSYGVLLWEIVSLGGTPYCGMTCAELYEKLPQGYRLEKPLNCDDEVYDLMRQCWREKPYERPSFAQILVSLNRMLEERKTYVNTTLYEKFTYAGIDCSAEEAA

Read-out in assay [7]: Tumor necrosis factor receptor superfamily member 6 (Homo sapiens) (UniProt P25445)
Nature of the assay: LTEA_HepaRG_FAS: Life Technologies and Expression Analysis (LTEA) Assay for Fas cell surface death receptor (FAS) using HepaRG (AID 2283447; active = hit-call score of the fitted dose curve at least 0.9, where 1 is the maximum; inactive = score below 0.9). The conditions noted are these: mRNA level, 48 h; actives raise or lower the signal. Put shortly: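 FAS transcript level was measured by TaqMan qRT-PCR against three housekeeping genes after 48 h chemical exposure. Cells were HepaRG, 0.5% DMSO vehicle, with a top concentration of 100 uM and half-log dilutions over eight points, in duplicate.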

Assay [8] is described as follows: IUF_NPC5_oligodendrocyte_differentiation_120hr: Leibniz Research Institute for Environmental Medicine (IUF) 120-hour Oligodendrocyte Differentiation Assay (NPC5) (AID 2284304).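 Note: primary human fetal neural progenitor spheres plated to migrate and differentiate; share of O4-positive cells among Hoechst nuclei found by CNN image analysis.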 The method, boiled down: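 Oligodendrocyte differentiation was scored after 120 h as the O4-positive share of Hoechst-stained nuclei across the neurosphere migration area, using a trained convolutional neural network on high-content fluorescence images. Human fetal neural progenitor spheres were dosed from day 0, normalised to DMSO.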

A short description of assay [9]: TAMU_PeakParms_SingleDonor1434_Asystole: Texas A&M University (TAMU) 1.5-hr Human Induced Pluripotent Stem Cell (iPSC)-derived Cardiomyocytes Calcium (Ca+2) Flux Assay for Cardiotoxicity: Asystole (quiescence of beating) (AID 2284328). The method, boiled down:
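Average Ca2+-flux peak frequency (beats/s) was recorded in single-donor iPSC-derived cardiomyocytes after 90 min exposure (0.2–100 uM final, 0.5% DMSO). Asystole POD set as EC95 against DMSO, no preprocessing.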

Assay [10] deals with human Dopamine Transporter (DAT), SLC6A3 (gene 6531) (UniProt Q01959). Nature of the assay: NVS_TR_hDAT: NovaScreen (NVS) Transporter Assay for human Dopamine Transporter (DAT) (AID 2283374).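 Note: activity means loss of bound radioligand signal relative to DMSO.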 Put shortly: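 Test chemicals were first screened in duplicate at 25 uM, with actives retested as concentration series. Displacement of a specific radioligand from cell-free human dopamine transporter was measured after 1 h by filtration and scintillation counting.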
Chain of human Dopamine Transporter (DAT), SLC6A3 (gene 6531) (Q01959 whole entry, looked up): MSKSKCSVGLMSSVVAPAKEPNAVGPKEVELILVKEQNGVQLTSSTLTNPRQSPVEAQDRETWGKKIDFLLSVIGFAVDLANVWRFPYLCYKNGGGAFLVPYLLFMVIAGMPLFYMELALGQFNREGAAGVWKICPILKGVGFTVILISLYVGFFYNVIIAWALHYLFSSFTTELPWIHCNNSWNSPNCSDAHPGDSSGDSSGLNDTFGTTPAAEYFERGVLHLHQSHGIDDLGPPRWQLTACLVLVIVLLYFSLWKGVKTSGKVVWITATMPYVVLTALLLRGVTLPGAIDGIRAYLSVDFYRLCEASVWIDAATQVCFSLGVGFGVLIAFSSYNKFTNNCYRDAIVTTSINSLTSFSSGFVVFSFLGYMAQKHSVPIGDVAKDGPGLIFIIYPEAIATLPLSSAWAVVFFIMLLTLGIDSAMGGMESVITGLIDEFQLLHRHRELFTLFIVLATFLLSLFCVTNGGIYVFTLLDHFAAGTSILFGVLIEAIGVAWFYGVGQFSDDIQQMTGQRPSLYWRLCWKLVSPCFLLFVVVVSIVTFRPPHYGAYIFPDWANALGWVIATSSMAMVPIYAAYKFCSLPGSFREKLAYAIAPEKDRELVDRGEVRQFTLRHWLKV

Assay [11] deals with human Norepinephrine Transporter (NET), SLC6A2 (gene 6530) (UniProt P23975). Nature of the assay: NVS_TR_hNET: NovaScreen (NVS) Transporter Assay for human Norepinephrine Transporter (NET) (AID 2283377).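 For AC50: displacement of radioligand from human NET seen as loss of scintillation signal.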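 Note: cell-free membrane protein extracted from CHO cells expressing human NET.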 Put shortly:
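Scintillation counts of filter-retained radioligand served as the readout, taken 1 h post-dosing in a cell-free CHO-derived system. Test chemicals ran first at 25 uM in duplicate; confirmed hits were retested across concentrations.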

Assay [12] deals with Estrogen receptor (Homo sapiens) + Estrogen receptor beta (Homo sapiens) (UniProt P03372+Q92731). Kind of assay: OT_ER_ERaERb_0480: Odyssey Thera (OT) 8-hour HEK293T Protein-Complementation Assay for Estrogen Receptor-alpha/-beta Heterodimer (AID 2283352). Put shortly:
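Compound added to HEK293T cells carrying split-reporter-tagged ER-alpha and ER-beta LBDs, incubated 8 hours, then imaged by laser scanning cytometer. Signal rise in nucleus, or nucleus and cytoplasm, over vehicle was fitted in the positive direction.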

Assay [13] deals with human Esterase Plasma (ES), BCHE (gene 590) (UniProt P06276). Kind of assay: NVS_ENZ_hES: NovaScreen (NVS) Enzymatic Assay for human Esterase Plasma (ES) (AID 2283157). Put shortly: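 Chemicals were added to plasma-extracted human enzyme in a cell-free format, and activity was read colorimetrically after 0.25 hour. Activity loss was referenced to DMSO; concentration-response top dose was 50 uM.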
Chain of human Esterase Plasma (ES), BCHE (gene 590) (P06276 whole entry, looked up): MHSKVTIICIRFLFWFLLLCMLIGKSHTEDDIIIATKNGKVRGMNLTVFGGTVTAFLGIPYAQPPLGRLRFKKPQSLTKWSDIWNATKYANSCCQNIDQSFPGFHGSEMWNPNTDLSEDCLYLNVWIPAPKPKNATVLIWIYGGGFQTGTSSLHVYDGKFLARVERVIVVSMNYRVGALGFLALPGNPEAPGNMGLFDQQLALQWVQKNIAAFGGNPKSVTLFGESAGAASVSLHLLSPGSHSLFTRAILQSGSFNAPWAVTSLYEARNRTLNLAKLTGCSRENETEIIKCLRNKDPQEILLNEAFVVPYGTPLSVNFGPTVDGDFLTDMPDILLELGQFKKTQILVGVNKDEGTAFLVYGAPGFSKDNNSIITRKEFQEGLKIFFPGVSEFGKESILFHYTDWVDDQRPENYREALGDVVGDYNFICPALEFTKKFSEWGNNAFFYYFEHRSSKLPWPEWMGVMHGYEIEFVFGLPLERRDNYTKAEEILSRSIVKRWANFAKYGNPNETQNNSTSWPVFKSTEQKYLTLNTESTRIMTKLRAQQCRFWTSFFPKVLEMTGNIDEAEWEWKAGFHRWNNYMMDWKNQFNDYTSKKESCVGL

The target in assay [14] is Estrogen receptor (Homo sapiens) (UniProt P03372). Nature of the assay: NVS_NR_hER: NovaScreen (NVS) Nuclear Receptor Binding Assay for human Estrogen Receptor (ER) (AID 2283348). Put shortly:
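Scintillation signal from bound radioligand was measured 18 hours after chemical addition to cell-free MCF7 protein extracts, with DMSO as baseline. Activity was scored as signal loss; compounds ran first at 25 uM in duplicate.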

Assay [15] addresses PGR (gene 5241) (UniProt P06401). Kind of assay: TOX21_PR_BLA_Followup_Antagonist_ratio: Tox21 HEK293 Progesterone Receptor (PR) Antagonism Beta-lactamase Follow-Up Assay, Ratio (AID 2283934). Put shortly: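 PR-UAS-bla HEK293T cells, 3,000/well in 2% charcoal-stripped FBS, given compound plus 1nM R5020 agonist for 16 hr at 37C. Beta-lactamase FRET substrate 2 hours, ratio cleaved/uncleaved fluorescence; viability by CellTiter-Glo in same wells.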

Assay [16] is described as follows: TOX21_PR_BLA_Followup_Agonist_viability: Viability Assessment in the Tox21 HEK293 Progesterone Receptor (PR) Agonism Beta-lactamase Follow-Up Assay (AID 2283935).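 Note: signal loss means lower viability so actives are cytotoxic.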 The method, boiled down:
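PR-UAS-bla HEK293T cells in 2% charcoal-stripped FBS medium, plated 6 hr before compound addition, exposed 16 hr at 37C. Viability read by CellTiter-Glo ATP luminescence after 30 min at room temperature, in the same wells as the beta-lactamase readout.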

Assay [17] is described as follows: TOX21_PR_BLA_Followup_Antagonist_viability: Viability Assessment in the Tox21 HEK293 Progesterone Receptor (PR) Antagonism Beta-lactamase Follow-Up Assay (AID 2283936).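 Note: hits lower the luminescence signal meaning cytotoxicity.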 Put shortly: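 PR-UAS-bla HEK293T cells (3,000/well, 2% charcoal-stripped FBS) given compound plus R5020 agonist, 16 h at 37C. CellTiter-Glo added after bla read, 30 min at room temperature; luminescence loss indicates cytotoxicity.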

A short description of assay [18]: TOX21_PR_LUC_Followup_Antagonist_viability: Viability Assessment in the Tox21 HEK293 Progesterone Receptor (PR) Antagonism Luciferase Follow-Up Assay (AID 2283940). Put shortly: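 HEK293-PR-A-luc cells kept in charcoal-stripped FBS medium were plated 5 h before compound addition, then exposed 16 h at 37C; viability read as cellular ATP by luciferase luminescence, loss of signal indicating cytotoxicity.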

Assay [19] is described as follows: TOX21_PR_LUC_Followup_Agonist_viability: Viability Assessment in the Tox21 HEK293 Progesterone Receptor (PR) Agonism Luciferase Follow-Up Assay (AID 2283941).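 Note: loss of signal means cytotoxicity so actives lower viability.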 The method, boiled down: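 HEK293-PR-A-luc cells, kept in 10% charcoal-stripped FBS medium, were treated with compounds for 16 h at 37C. Viability read as cellular ATP by luciferase-coupled luminescence; loss of signal indicates cytotoxicity.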

Assay [20] concerns the target PGR (gene 5241) (UniProt P06401). Nature of the assay: NVS_NR_hPR: NovaScreen (NVS) Nuclear Receptor Binding Assay for human Progestron Receptor (PR) (AID 2283360).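 Note: active means loss of bound radioligand signal versus DMSO baseline.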 Put shortly: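 Competitive displacement of a labelled radioligand from T47D-derived receptor protein is measured in a cell-free format. Initial testing uses 25 uM in duplicate, with positive and negative controls on every plate.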

Chain of Estrogen receptor (Homo sapiens) (P03372 whole entry, looked up): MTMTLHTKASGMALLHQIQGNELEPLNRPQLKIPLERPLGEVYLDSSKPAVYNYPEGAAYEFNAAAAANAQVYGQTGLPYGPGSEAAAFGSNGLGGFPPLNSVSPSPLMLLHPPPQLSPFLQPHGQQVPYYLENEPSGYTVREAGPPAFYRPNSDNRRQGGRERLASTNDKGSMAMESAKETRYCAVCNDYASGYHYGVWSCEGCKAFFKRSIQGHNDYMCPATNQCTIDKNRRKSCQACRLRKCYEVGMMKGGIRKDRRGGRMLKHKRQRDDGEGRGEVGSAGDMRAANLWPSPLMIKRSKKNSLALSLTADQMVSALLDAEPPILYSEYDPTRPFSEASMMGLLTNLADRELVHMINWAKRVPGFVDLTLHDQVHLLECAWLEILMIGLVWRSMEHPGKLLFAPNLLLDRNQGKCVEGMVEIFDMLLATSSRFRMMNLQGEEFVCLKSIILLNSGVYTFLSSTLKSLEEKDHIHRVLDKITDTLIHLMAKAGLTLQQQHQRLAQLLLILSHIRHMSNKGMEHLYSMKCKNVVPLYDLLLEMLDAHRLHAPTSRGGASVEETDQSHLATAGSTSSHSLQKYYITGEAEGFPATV
Chain of Estrogen receptor (Homo sapiens) + Estrogen receptor beta (Homo sapiens) (P03372 whole entry, looked up): as above
Chain of Estrogen receptor (Homo sapiens) + Estrogen receptor beta (Homo sapiens) (Q92731 whole entry, looked up): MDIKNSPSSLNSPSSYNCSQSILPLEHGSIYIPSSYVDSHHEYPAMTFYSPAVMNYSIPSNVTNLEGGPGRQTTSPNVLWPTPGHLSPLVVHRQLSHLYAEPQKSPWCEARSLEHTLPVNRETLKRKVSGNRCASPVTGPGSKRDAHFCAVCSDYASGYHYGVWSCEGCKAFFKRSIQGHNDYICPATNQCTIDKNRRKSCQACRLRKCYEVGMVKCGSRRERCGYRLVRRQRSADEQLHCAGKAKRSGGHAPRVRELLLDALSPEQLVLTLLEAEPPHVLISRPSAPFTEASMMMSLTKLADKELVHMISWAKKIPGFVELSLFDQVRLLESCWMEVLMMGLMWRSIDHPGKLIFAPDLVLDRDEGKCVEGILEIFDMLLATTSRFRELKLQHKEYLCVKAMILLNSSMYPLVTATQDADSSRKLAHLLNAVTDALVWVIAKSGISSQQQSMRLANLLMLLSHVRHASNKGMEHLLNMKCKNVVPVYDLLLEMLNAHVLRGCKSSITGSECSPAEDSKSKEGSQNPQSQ
Chain of PGR (gene 5241) (P06401 whole entry, looked up): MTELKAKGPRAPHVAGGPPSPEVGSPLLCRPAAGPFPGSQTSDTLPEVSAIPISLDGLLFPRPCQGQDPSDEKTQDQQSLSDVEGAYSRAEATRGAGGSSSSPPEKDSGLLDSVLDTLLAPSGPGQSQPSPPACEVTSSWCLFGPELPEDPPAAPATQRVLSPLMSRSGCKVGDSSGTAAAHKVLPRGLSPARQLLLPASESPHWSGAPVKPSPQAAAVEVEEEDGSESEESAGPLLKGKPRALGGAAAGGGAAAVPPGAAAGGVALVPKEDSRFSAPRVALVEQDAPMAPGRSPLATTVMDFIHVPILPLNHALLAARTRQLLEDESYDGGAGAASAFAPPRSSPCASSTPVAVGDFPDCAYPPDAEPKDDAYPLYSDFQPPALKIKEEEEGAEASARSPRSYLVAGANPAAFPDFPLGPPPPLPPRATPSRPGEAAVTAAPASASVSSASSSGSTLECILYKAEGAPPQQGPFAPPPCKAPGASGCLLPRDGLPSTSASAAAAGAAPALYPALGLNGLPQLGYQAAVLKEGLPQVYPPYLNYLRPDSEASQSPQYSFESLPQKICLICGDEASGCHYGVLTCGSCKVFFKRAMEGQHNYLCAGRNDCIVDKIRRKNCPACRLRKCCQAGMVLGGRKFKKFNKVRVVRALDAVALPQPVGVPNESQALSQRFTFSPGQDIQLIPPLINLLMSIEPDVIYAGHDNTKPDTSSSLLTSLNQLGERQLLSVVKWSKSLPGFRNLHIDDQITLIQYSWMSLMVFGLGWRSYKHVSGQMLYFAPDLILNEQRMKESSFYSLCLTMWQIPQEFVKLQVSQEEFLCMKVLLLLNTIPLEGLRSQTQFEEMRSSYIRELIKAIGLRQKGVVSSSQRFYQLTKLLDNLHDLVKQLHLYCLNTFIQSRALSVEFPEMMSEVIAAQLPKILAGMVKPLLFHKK
Chain of human Norepinephrine Transporter (NET), SLC6A2 (gene 6530) (P23975 whole entry, looked up): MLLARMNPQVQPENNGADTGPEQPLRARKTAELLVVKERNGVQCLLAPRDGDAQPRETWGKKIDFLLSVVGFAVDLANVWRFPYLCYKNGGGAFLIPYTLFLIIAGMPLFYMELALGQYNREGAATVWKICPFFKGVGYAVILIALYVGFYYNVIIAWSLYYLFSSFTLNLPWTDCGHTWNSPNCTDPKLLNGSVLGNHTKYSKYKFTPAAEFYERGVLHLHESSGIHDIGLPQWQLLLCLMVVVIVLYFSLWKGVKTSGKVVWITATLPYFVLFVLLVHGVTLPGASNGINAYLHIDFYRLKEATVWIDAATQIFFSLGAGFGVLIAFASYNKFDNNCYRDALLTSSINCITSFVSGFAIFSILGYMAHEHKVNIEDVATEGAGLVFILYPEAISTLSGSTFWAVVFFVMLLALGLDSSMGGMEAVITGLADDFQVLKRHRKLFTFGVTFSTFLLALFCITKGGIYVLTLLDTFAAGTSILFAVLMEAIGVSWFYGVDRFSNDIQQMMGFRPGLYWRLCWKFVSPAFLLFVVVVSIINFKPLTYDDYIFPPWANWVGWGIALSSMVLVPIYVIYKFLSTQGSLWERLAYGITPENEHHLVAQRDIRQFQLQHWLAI

For the molecule `CNC(=N[N+](=O)[O-])NCC1CCOC1` (stereo not drawn), the result in assay [1], in assay [2], in assay [3], in assay [4] and in assay [5] was inactive.
Turning to `O=C(CCl)c1ccccc1`, the molecule was called inactive in assay [6] and in assay [7].
As a reminder, the AC50 is the concentration giving half of the maximal activity seen. As for `CC(C)CCCCCCCOP(=O)(Oc1ccccc1)Oc1ccccc1`, the half-maximal activity concentration (AC50) in assay [8] is 5.15 µM (active). Moreover, the result in assay [9] was inactive.
Turning to `O=C1C=CC(=O)C=C1`, the AC50 in assay [10] is 13.9 µM (active).
With `O=[N+]([O-])c1ccc(Cl)cc1`, the molecule was called inactive in assay [6], in assay [11] and in assay [7].
For the molecule `CC(=O)/C=C/c1ccccc1`, the half-maximal activity concentration (AC50) in assay [11] is 19.9 µM (active).
As for `Cc1cc(C)c(C2=C(OC(=O)CC(C)(C)C)C3(CCCC3)OC2=O)c(C)c1`, the outcome in [12] was inactive.
The same measure, in the same setting: for `c1ccc2c(c1)CCCC2` the value was “inactive”.
With `COC(C)(C)CCC[C@H](C)C/C=C/C(C)=C/C(=O)OC(C)C`, in assay [13], the concentration at half-maximal activity (AC50) is 16.5 µM (active).
In the case of `c1ccc(P(c2ccccc2)c2ccccc2)cc1`, the AC50 in assay [12] is 28.5 µM (active).
With `CC1OC(C)OC(C)O1` (stereo not drawn), the molecule was classed as inactive in [13].
Take `Cc1ccc(OP(=O)(Oc2ccc(C)cc2)Oc2ccc(C)cc2)cc1` (tested in a mixture with another compound): the outcome in [1], in assay [3] and in assay [8] was inactive. For the same molecule, the results for the AC50 in assay [2] and in assay [9] were 20.6 µM (active) and 7.7 µM (active), respectively.
Regarding `CC1(C)[C@H](C(=O)O[C@H](C#N)c2cccc(Oc3ccccc3)c2)[C@@H]1C=C(Br)Br`, the values for the half-maximal activity concentration (AC50) in assay [10], in assay [11] and in assay [8] were 7.41 µM (active), 32.8 µM (active) and 0.729 µM (active), respectively. Moreover, the molecule was called inactive in assay [4], in assay [5] and in assay [9].
With `Nc1ccc(-c2ccc(N)c(N)c2)cc1N`, the concentration at half-maximal activity (AC50) in [13] was 29.1 µM (active).
On to `O=[N+]([O-])c1cc(C(F)(F)F)c(Cl)c([N+](=O)[O-])c1Cl`, for which the call in [14] was inactive.
Turning to `CC(=O)c1cc2c(cc1C)C(C)(C)C(C)CC2(C)C` (stereo not drawn), in the assay with PGR (gene 5241) [15], the concentration at half-maximal activity (AC50) was 5.67 µM (active). The molecule was called inactive in assay [16], in assay [17], in assay [18] and in assay [19].
Consider `C=COCCCl`, for which the outcome in the assay with PGR (gene 5241) [20] was inactive.
For the molecule `C[C@]12CC[C@H](O)C[C@H]1CC[C@@H]1[C@@H]2C[C@@H](O)[C@]2(C)[C@@H](C3=CC(=O)OC3)CC[C@]12O`, the molecule was called inactive in the assay with PGR (gene 5241) [20]. For the same molecule, the AC50 in [10] was 40.9 µM (active).
`ClC1=C(Cl)[C@]2(Cl)[C@@H]3[C@@H](Cl)[C@H](Cl)C[C@@H]3[C@@]1(Cl)C2(Cl)Cl`: the result with PGR (gene 5241) [20] was inactive.
Turning to `CCCCOP(=O)(O)OCCCC`, the outcome in assay [14] was inactive.
Consider `C[C@]12CCC(=O)C(O)=C1CC[C@@H]1[C@@H]2CC[C@]2(C)C(=O)CC[C@@H]12`, for which the AC50 with PGR (gene 5241) [15] is 11.3 µM (active). Besides, the call in [16], in assay [17], in assay [18] and in [19] was inactive.
On to `c1cc(OCC2CO2)ccc1Cc1ccc(OCC2CO2)cc1` (stereo not drawn), for which, in [14], the outcome was inactive.
For the molecule `N#Cc1cc(I)c(O)c(I)c1`, the outcome (in the assay with PGR (gene 5241) [15]; in [16]; in assay [17]; in assay [18]; in [19]) was inactive.
